Compound activity deposited in PubChem BioAssay by National Center for Advancing Translational Sciences (NCATS).
D1 ag – agonists of human D1 dopamine receptor | 1% of 360,000 active | HEK293 T-REx D1 cells, calcium flux, agonist mode | activation, % at 2 µM | P21728; further: 0% is about no effect
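Tetracycline-induced HEK293 TREx D1 cells, force-coupled to calcium signalling, were dye-loaded with a no-wash calcium kit. Compound was pin-added after a 10 s baseline. Fluorescence was read kinetically at 1 cycle/s for 180 s, with calcium rises flagged as agonism.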
TRHR agonist – TRH receptor (human) agonism. P34981. TRHR cells, calcium flux fluo-8, FDSS agonist mode. activation, % at 2 µM. 0.18% of 360,000 active; further: 0% is about no effect
Target sequence (P34981 whole entry, looked up): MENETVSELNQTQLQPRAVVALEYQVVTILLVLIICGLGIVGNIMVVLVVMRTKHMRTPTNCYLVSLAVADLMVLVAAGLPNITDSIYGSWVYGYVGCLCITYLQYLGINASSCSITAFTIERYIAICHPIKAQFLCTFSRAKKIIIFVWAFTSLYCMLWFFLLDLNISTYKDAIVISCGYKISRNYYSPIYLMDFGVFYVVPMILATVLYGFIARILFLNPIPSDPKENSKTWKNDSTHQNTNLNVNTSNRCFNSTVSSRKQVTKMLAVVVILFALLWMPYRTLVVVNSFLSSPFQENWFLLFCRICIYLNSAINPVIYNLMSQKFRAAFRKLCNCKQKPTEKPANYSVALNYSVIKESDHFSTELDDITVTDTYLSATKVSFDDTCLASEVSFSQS
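Steps: seed TRHR cells overnight; add fluo-8 no-wash Ca dye, RT 30 min–1.5 h; record 10 s baseline; pin-transfer compounds; monitor fluorescence 1 cycle/s for the agonist window. Calcium increases flag candidate agonists.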
TRHR PAM – allosterically enhances the human TRH receptor. TRHR cells, fluo-8 calcium fluorescence, EC20 TRH enhancement. enhancement, % at 2 µM. 0.66% of 360,000 active. AID 493056; in the data active means enhancement above about 30%; further: 0% is about no effect
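Enhancer read-out: after compound pinning and an initial kinetic agonist-mode read, an EC20 of TRH (10 nM final) was injected and fluo-8 calcium signal (Ex 480/Em 530) followed at 1 s/cycle for 100 cycles in TRHR-expressing cells.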
D1 antagonist – human D1 dopamine receptor antagonism. HEK293 TREx D1 cells, calcium flux, dopamine EC80; stronger effect = lower value. activity change, negative = inhibition, % at 10 µM. 3.2% of 360,000 active; in the data active means activity change below about -30%; further: on the % scale 0 is the no-effect control and ±100 the full control effect
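Tetracycline-induced HEK293 T-REx cells with force-coupled D1 receptor were loaded with a no-wash calcium dye. Compound was added after a 10 s baseline and read kinetically for 180 s; EC80 dopamine was then added and calcium flux followed another 180 s.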
D1 PAM – enhances dopamine response at the human D1 receptor. HEK293 TREx D1 cells, calcium flux, dopamine EC20 potentiation. potentiation, % at 10 µM. AID 504651. 0.036% of 360,000 active; in the data active means potentiation above about 30%; further: 0% is about no effect
* marks the source's active call; other numbers are inactive results; · = no result given; ! = not confirmed by another sample. A selection: hits, their analogues and other compounds. The true share with any hit is near 4.6%. Unless noted, no stated cut-off is given here; in the data, active means activation above about 30%; inactive means the rest.

SMILES	D1 ag	TRHR agonist	TRHR PAM	D1 antagonist	D1 PAM
N#C/C(=C\c1ccc(-c2ccc(Br)cc2)o1)C(=O)NCCc1c[nH]c2ccccc12	3	1	6	-34*	-6
COc1cccc(NC(=O)Cn2c(=O)n(CCCC(=O)NCc3ccc4c(c3)OCO4)c(=O)c3ccccc32)c1	4	1	1	2	1
COc1ccc(C[C@H]2c3cc(O)c(OC)cc3CC[N+]2(C)[O-])cc1O (stereo partly specified)	5	0	6	-83*	-7
COc1ccccc1N1CCN(C(=O)Nc2ccc(F)c(Cl)c2)CC1	2	1	-1	-57*	-3
CCN(CC)S(=O)(=O)c1ccc2c(c1)N(CC(=O)NCc1ccccc1)C(=O)C1CCCCN21 (stereo unspecified)	2	-1	-6	5	0
CC1CCN(S(=O)(=O)c2ccc3c(c2)CCN3C(=O)Nc2cccc(Br)c2)CC1	2	0	2	13	0
CCOC(=O)c1c(C)sc(-c2c(-c3cc(C)ccc3C)[nH]c3c2c(=O)[nH]c(=O)n3C)c1O	20	8	-4	12	1
O=c1c(Oc2ccccc2Br)c(C(F)(F)F)oc2c(CN3CCCC3)c(O)ccc12	0	1	32*	15	8
CSc1sc(-c2nnc(SCC(=O)Nc3ccccc3)n2C)c2c1C=CCC2	2	0	1	-36*	-1
CN1CCN(c2nc3c(S(=O)(=O)c4ccccc4)nnn3c3ccsc23)CC1	1	1	-6	-10	-4
Cc1ccc(C2C=C(c3ccccc3)Nc3nc(NS(=O)(=O)c4ccccc4)nn32)cc1 (stereo unspecified)	31*	13	9	10	-3
O=C(NCCCN1CCN(c2ccccc2)CC1)c1sc2ncccc2c1-n1cccc1	0	-1	0	-22	-5
COc1ccccc1C1C=C(c2ccc(Cl)cc2)Nc2nc(-c3ccc(Cl)cc3)nn21 (stereo unspecified)	11	2	-1	-12	-2
CC1CCCCN1C(=O)Cn1c(=O)oc2cc(S(=O)(=O)N3CCCC3)ccc21 (stereo unspecified)	7	-2	34*	9	-1
CCOC(=O)c1cc(-c2ccc(C)cc2)nn1Cc1ccccc1	16	2	22	19	0
CC(NC(=O)Nc1nnc(C(F)(F)F)s1)(C(F)(F)F)C(F)(F)F	41*	12	3	-29	-8
CC(C)C(NC(=O)c1ccccc1F)C(=O)OCC(=O)c1ccc(F)cc1 (stereo unspecified)	5	2	-6	-32*	-13
CN1CCN(c2ccc(Cl)cc2NC(=O)c2ccc([N+](=O)[O-])cc2)CC1	6	0	8	-85*	-15
O=S(=O)(Cc1cc(-c2ccccc2Cl)no1)c1ccccc1	37*	0	20	-21	-9
NC(=O)c1nsc(C(=O)N(c2ccc(Cl)cc2)C(C(=O)NCC2CCCO2)c2cccs2)c1N (stereo unspecified)	2	1	-5	-33*	-5
CC(C)C(=O)Nc1nnc(SCC(=O)NC2CCCC2)s1	0	-1	2	1	-2
CCOc1ccccc1NS(=O)(=O)c1ccc(-c2cnc(C3CC3)o2)cc1	18	0	-5	-38*!	-2
CCN(C(=O)CSc1nc2ccccc2[nH]1)c1ccccc1	6	0	-3	-3	-6
Cc1ccc2cc(NC(=O)c3ccc(C(C)(C)C)cc3)ccc2n1	0	-1	3	-15	1
O=C(NCc1cccc(F)c1F)C1CCC(=O)N(C2CC2)C1 (stereo unspecified)	2	1	1	6	-10
SMILES	D1 ag	TRHR agonist	TRHR PAM	D1 antagonist	D1 PAM
O=C(NCC(c1ccc(Cl)cc1)N1CCCCC1)c1ccc(F)cc1 (stereo unspecified)	6	0	-1	-12	-2
COC(=O)Nc1ccc(SCC(=O)c2ccc(Cl)cc2)cc1	2	1	-3	-32*	2
CC(C)(C#CC(O)(c1ccccc1)c1ccccc1)N1CCCC1	7	2	3	-71*	-4
CC(=C/c1ccccc1)/C=N/NC(=O)CSc1nc(C)cc(C)n1	9	0	3	-34*	-9
COC(=O)CNC(=O)C1CCC(CNS(=O)(=O)c2cccc3nsnc23)CC1 (stereo unspecified)	2	0	-5	-33*	2
Cc1cc(NC(=O)CCc2ccc(C)o2)no1	1	0	0	-42*	-9
NC(=O)c1ccc(N2CCN(c3ccccc3O)CC2)c([N+](=O)[O-])c1	19	0	6	-56*	-9
O=S(=O)(Nc1ccc2c(c1)OCCO2)c1cccc(F)c1	6	-1	6	2	-3
CN(Cc1cnn(C)c1)C(=O)C1CCC(=O)N(Cc2ccc(Cl)cc2)C1 (stereo unspecified)	1	0	-15	7	2
Nc1c(-c2ccc(Cl)cc2)cnn1C1CCS(=O)(=O)C1 (stereo unspecified)	11	-1	-6	-30*	-10
CCNC(=O)c1c(NC(=O)Cc2coc3cc(C)ccc23)sc2c1CCCC2	5	0	0	-2	-1
Cc1ccc(S(=O)(=O)N(C)c2ccc(OCC(=O)OCc3c(C)noc3C)cc2)cc1	24	0	-1	-47*	-1
Cc1ccccc1C(=O)Nc1nc2nc(-c3ccccc3)cc(=O)n2[nH]1	0	1	-1	-5	-2
CCC(=O)N1CCc2cc(S(=O)(=O)NC(Cc3ccccc3)C(=O)NCc3cccc(OC)c3)ccc21 (stereo unspecified)	7	-1	-7	1	5
O=C(COC(=O)CNC(=O)c1cccc([N+](=O)[O-])c1)Nc1nc2ccccc2s1	3	0	-3	-8	-8
Cc1ccccc1N1C(=O)C(Cl)=C(N2CCOCC2)C1=O	1	0	-3	-45*	-3
O=C(NCCN1CCCCC1)c1ccc(Cn2c(SCc3ccc(F)cc3)nc3cccnc32)cc1	0	0	-9	-32*	0
Cc1cccc(/C=N/NC(=O)c2ccc(NC(=O)c3ccc(Cl)cc3)cc2)n1	2	0	5	-83*	-12
COC(=O)Cn1nc(-c2ccc(C)cc2)c2ccccc2c1=O	1	0	-6	-75*	-8
Cc1cc(OCC(=O)Nc2ccncc2)c(C)cc1Br	20	0	-9	-33*	-12
O=S(=O)(/C=C/c1ccccc1)Nc1ccc(F)cc1	7	1	31*	0	1
COc1ccc(-n2nc(C(=O)O)c(=O)n(C)c2=O)cc1	2	0	-1	-3	2
Cc1cnc(NC(=O)c2ccc3c(c2)C(=O)N(Cc2cccnc2)C3=O)s1	2	0	-1	-33*	-2
